# Screens: PubChem, Johns Hopkins Ion Channel Center
# Hits are enriched below; roughly 3.5% of the tested compounds scored in any of these assays.
# ANO1 activ – activates or potentiates the mouse TMEM16A chloride channel. B-score at 10 µM. 340,000 tested, 0.3% active. Q8BHY3. HEK293 TMEM16A/YFP-H148Q/I152L, iodide quench fluorescence; active compounds read low;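 active means fluorescence-ratio B-score plate-corrected deviation score at least 3 library SD below zero, with starting fluorescence score within 5 deviations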;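 further: channel opened by trigger with iodide after compound preincubation; score built on the fluorescence ratio of max minus min over baseline; more negative score means more quench and so TMEM16A activation or potentiation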
# KCNK3 inh – human KCNK3 channel inhibition, primary screen. O14649. CHO-KCNK3 thallium flux, FluxOR fluorescence; active compounds read low. B-score at 10 µM. 340,000 tested, 0.84% active. AID 602410;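 active means B-score under library mean minus 4 SD, starting fluorescence ratio at most library mean plus 5 SD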;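 further: more negative B-score means stronger inhibition of thallium flux through KCNK3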
# ANO1 block – blocks the mouse calcium-activated chloride channel TMEM16A; Q8BHY3; HEK293 TMEM16A/YFP iodide influx fluorescence, ionomycin; normalized B-score (activity score, 25-100; higher = stronger inhibition) at 10 µM; 310,000 tested, 1.2% active; AID 588511;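 active means ratio plate-corrected score three or more library SD toward inhibition, starting fluorescence score within five deviations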;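 further: score derived from kinetic fluorescence span divided by baseline fluorescence per well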
# Kir21 inh – inhibitors of mouse Kir2.1 inward-rectifier potassium channel. 310,000 tested, 0.85% active. P35561. B-score at 10 µM. HEK293-Kir2.1, FluxOR thallium flux fluorescence; active compounds read low;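 active means fluorescence ratio B-score at or below minus 3 SD of library scores, with starting-brightness B-score within 2 SD, cut at about -4.2 in these data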;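 further: channel flux triggered by added potassium and thallium sulfate stimulus; B-score of peak minus minimum fluorescence over baseline after thallium stimulus; more negative B-score means stronger Kir2.1 block with less thallium influx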
# KCNK9 block – human KCNK9 channel inhibition; Q9NPC2; HEK293 KCNK9, FluxOR thallium flux fluorescence; active compounds read low; B-score at 10 µM; 310,000 tested, 1.2% active; AID 488922;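 active means ratio B-score over 3 SD below the library mean, with starting fluorescence within 5 SD of its mean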;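 further: negative B-score means less thallium flux so channel inhibition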
# KCNK9 inh conf – human KCNK9 inhibitor confirmation. shares compounds with KCNK9 block. AID 492992. HEK293 KCNK9 cells, FluxOR thallium flux fluorescence. inhibition, % at 10 µM. 4,900 tested, 43% active;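 active means thallium signal inhibited by more than 5 SD of the compound-free buffer control wells, on both duplicate plates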
# Kir21 sel – tests whether KCNK9 modulators also affect mouse Kir2.1 | inhibition, % at 10 µM | Kir2.1 cells, FluxOR thallium flux fluorescence | shares compounds with KCNK9 block | 4,900 tested, 4% active;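 active means thallium signal drop more than 5 SD beyond the mean of the no-compound control wells, seen in both duplicate plates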;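 further: signal is fluorescence rise after thallium addition divided by baseline fluorescence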
# HEK293 Tl ctr – second counter-screen for KCNK9 modulators: effect in non-induced cells. shares compounds with KCNK9 block. non-induced KCNK9-HEK293, FluxOR thallium flux. inhibition, % at 10 µM. 4,900 tested, 40% active;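 active means thallium signal drop beyond 5 SD of the untreated control mean, on both duplicate plates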
# Hits are given with their value; n = inactive; x = not tested or not shown.
SMILES,ANO1 activ,KCNK3 inh,ANO1 block,Kir21 inh,KCNK9 block,KCNK9 inh conf,Kir21 sel,HEK293 Tl ctr
CCOC(=O)C1CCN(C(=O)c2oc3ccc(S(=O)(=O)N4CC(C)CC(C)C4)cc3c2C)CC1 (configuration not stated),n,n,n,n,n,n,n,n
C=CCCC1(C)C(=O)N(c2ccccc2)c2ccccc21 (configuration not stated),n,n,n,-6,-8.9,42%,n,39%
CCN(Cc1ccccc1)Cc1nc(CCc2ccccc2)no1,n,n,n,n,n,x,x,x
CCOc1cc(/C=N/Nc2cccc(C(=O)O)c2)ccc1OC(=O)c1ccccc1,n,n,x,n,n,n,n,n
Fc1ccc(N=c2ssnc2Cl)c(F)c1,n,n,n,n,n,n,n,n
C=CCOc1ccc(CN(C)Cc2nc3cc(C(F)(F)F)ccc3c(=O)[nH]2)cc1,n,n,n,n,n,n,n,n
Cc1ccc(N(C(=O)Nc2ccccc2)C2=NCCC2)cc1,n,n,n,n,n,x,x,x
Cc1ccc(N2CCN(C(=S)Nc3ccc(Cl)cc3)CC2)cc1,n,n,n,n,n,x,x,x
CCOc1ccc(N2C(=O)CC(N)C2=O)cc1 (configuration not stated),n,n,n,n,n,x,x,x
O=[N+]([O-])c1ccc(Oc2c(F)c(F)nc(N3CCCC3)c2F)cc1,n,n,n,n,n,n,n,n
COc1ccc(C)cc1NC(=O)C1CCCCN1S(=O)(=O)c1ccccc1 (configuration not stated),n,n,x,x,x,x,x,x
Oc1ccc2ccccc2c1C=NCc1ccccc1,n,n,n,n,n,n,n,n
COc1ccccc1CN(C)CC(=O)Nc1ccc(Cl)cc1C(F)(F)F,n,n,n,n,-14,49%,n,42%
N#Cc1nc(-c2ccc(Cl)cc2)oc1N1CCCCC1,n,n,n,n,-8.3,n,n,30%
Clc1ccc(-c2cc3ccccc3nc2N2CCOCC2)cc1,n,n,n,n,n,n,n,28%
Cc1ccc(C(=O)OC(C(=O)O)C(OC(=O)c2ccc(C)cc2)C(=O)O)cc1 (configuration not stated),n,n,x,x,x,x,x,x
COc1ccccc1C(=O)Oc1ccc(C(C)C)cc1,n,n,n,n,n,n,n,30%
Cc1ccc(N(C)S(=O)(=O)c2ccc(C)cc2)cc1,n,n,n,n,n,x,x,x
CCN(CC)CCNC(=O)COc1ccc(OC)cc1,n,n,n,n,n,x,x,x
O=C1OC(Oc2ccccc2)(c2ccccc2)c2ccccc21 (configuration not stated),n,n,n,n,-10,52%,n,48%
O=C(/C=C/c1ccccc1Cl)N(c1ccccn1)C1CCCCC1,n,n,n,n,-12.2,58.0%,n,32.0%
O=C(Nc1ccc(F)c(Cl)c1)N1CCCCCC1,n,n,n,n,n,x,x,x
C/C=C\C(=O)Nc1cccc(C2=NOC3(C2)C[C@@H](C(N)=O)N(C(=O)c2ccc(OC)cc2)C3)c1 (some centres not stated),x,x,n,n,n,x,x,x
O=C(CSc1ncc(C(F)(F)F)cc1Cl)N1CCN(S(=O)(=O)c2ccc(Cl)cc2)CC1,n,n,n,n,n,n,n,n
COc1ccc(C(=O)C2CCCN(Cc3cccc4c3OCO4)C2)cc1OC (configuration not stated),n,n,n,n,n,n,n,n
COc1cccc(Cn2cnc3c(NS(=O)(=O)c4cc(Cl)ccc4Cl)c(C)c(C)cc32)c1,n,-9.5,n,n,-15,64%,n,n
O=C(CSc1ccncc1)Nc1ccc2ccccc2c1,n,n,n,n,n,x,x,x
CC(C)NC(=O)CN1C(=O)c2cccc3cccc1c23,n,n,n,n,n,x,x,x
CC1(C)C(=O)OC(c2cccs2)C(C)(C)C1=O (configuration not stated),n,n,n,n,n,x,x,x
COc1ccccc1OCc1nc(C#N)c(N2CC(C)CC(C)C2)o1 (configuration not stated),n,n,n,n,n,n,n,n
